Structures can show the parent of a compound that is named as a salt. ± gives the uncertainty stated by the source.
Each compound was assayed on NCC-MFS5-C1 (assay: cell viability relative to DMSO control; higher = less growth inhibition). Conditions: 10 µM; treatment time: 3 days.
Description: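 NCC-MFS5-C1 myxofibrosarcoma cells (1x10^4 per well, 384-well) were treated on day 2 with 10 µM of each drug. On day 5, viability was read by CCK-8 absorbance at 450 nm and normalised to the DMSO control (%), n = 2.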
Compound `C#Cc1cccc(Nc2ncnc3cc(OCCOC)c(OCCOC)cc23)c1` [Erlotinib HCl (OSI-744)] has a cell viability of 81.6 ± 1%. `CNC(=O)c1cc(Oc2ccc(NC(=O)Nc3ccc(Cl)c(C(F)(F)F)c3)cc2)ccn1` [Sorafenib Tosylate] showed a cell viability of 45.3 ± 1.9%. For `Nc1nc(CC(=O)Nc2ccc(CCNC[C@H](O)c3ccccc3)cc2)cs1` [Mirabegron], the cell viability was 82.5 ± 4.6%. `Cc1ccc(C(=O)Nc2ccc(CN3CCN(C)CC3)c(C(F)(F)F)c2)cc1C#Cc1cnc2cccnn12` showed a cell viability of -2.74 ± 0.27%. Compound `COc1nc(N)nc2c1ncn2[C@@H]1O[C@H](CO)[C@@H](O)[C@@H]1O` [Nelarabine] has a cell viability of 102 ± 3.3%. `COc1ccc2c(c1OC)C(=O)O[C@@H]2[C@H]1c2c(cc3c(c2OC)OCO3)CCN1C` [Noscapine HCl] gave a cell viability of 75.82 ± 0.21%. With `Nc1nc(F)nc2c1ncn2[C@@H]1O[C@H](CO)[C@@H](O)[C@@H]1O` [Fludarabine] the cell viability was 96.3 ± 7.3%.

— the supplement of paper PMC8773631
